Measured values as given in the supplement of paper PMC10849652.
The full data set covers some 8,800 targets. This sample favours those with a hit. About 0.5% of all pairs of compound and target were hits.

Assays:
Experiment in all cases: log2 fold change, soluble protein after heating vs DMSO (PISA); higher = thermal stabilisation; K562 lysate, 10 uM; active = over 0.2 and 3.5 SD of the protein, either way, in both replicates (recomputed)
ibrutinib = compound: C=CC(=O)N1CCC[C@@H](n2nc(-c3ccc(Oc4ccccc4)cc3)c3c(N)ncnc32)C1 [ibrutinib]
Method in brief: (§1)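 Following dounce homogenisation of K562 pellets in PBS pH 7.4 with 1 mM MgCl2, crude extract at 1 mg/mL protein was incubated for 30 min with 10 μM compound. Aliquots were then heated for 3 min over 48°C-58°C and pooled, NP-40 was added to 0.5% at 4°C, and soluble protein was recovered as the supernatant at 21,000xg for 90 min. Channel-sum-equalised TMTpro 16plex LC-MS/MS quantified this protein. Each value, from duplicates, is a log-two fold change in thermal stability relative to solvent controls.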

[1] = compound: CC(=O)c1cnc2ccc(-c3cc(Cl)c(O)c(Cl)c3)nc2c1N[C@H]1CC[C@H](CN(C)C)CC1
Method in brief: as §1

ralimetinib = compound: CC(C)(C)Cn1c(N)nc2ccc(-c3[nH]c(C(C)(C)C)nc3-c3ccc(F)cc3)nc21 [ralimetinib]
Method in brief: as §1

[2] = compound: CC(C)(O)CC(=O)NCCn1ccc2ncnc(Nc3ccc(Oc4cccc(C(F)(F)F)c4)c(Cl)c3)c21
Method in brief: as §1

[3] = compound: CC(C)C1=C2N=C(C=C(N2N=C1)NCC3=CC=CC=C3)NCCCCCCN
Method in brief: as §1

[4] = compound: CC1=C(C(CC(=O)N1)C2=CC=C(C=C2)C(F)(F)F)C(=O)NC3=C(C=C4C(=C3)C=NN4)F
Method in brief: as §1

[5] = compound: CC1=C(C2=C(C=C1)C(=O)C3=CC=CC=C3N2CCCN)C
Method in brief: as §1

[6] = compound: CC1=C(C=C(C=C1)NC(=O)C2=CC(=CC=C2)C(C)(C)C#N)NC3=CC4=C(C=C3)N=CN(C4=O)C
Method in brief: as §1

[7] = compound: CC1=C(C=C(C=C1)NC(=O)C2=CC(=CC=C2)N(C)C)NC(=O)C3=CC=C(C=C3)O
Method in brief: as §1

[8] = compound: CC1=CC=C(C=C1)SC2=C3C=C(SC3=CN=C2)C(=O)N
Method in brief: as §1

vemurafenib = compound: CCCS(=O)(=O)Nc1ccc(F)c(C(=O)c2c[nH]c3ncc(-c4ccc(Cl)cc4)cc23)c1F [vemurafenib]
Method in brief: as §1

[9] = compound: CCCS(=O)(=O)Nc1ccc(F)c(C(=O)c2c[nH]c3ncc(Cl)cc23)c1F
Method in brief: as §1

barasertib = compound: CCN(CCCOc1ccc2c(Nc3cc(CC(=O)Nc4cccc(F)c4)[nH]n3)ncnc2c1)CCOP(=O)(O)O [barasertib]
Method in brief: as §1

[10] = compound: CC[C@@H]1C(=O)N(C)c2cnc(Nc3ccc(C(=O)NC4CCN(C)CC4)cc3OC)nc2N1C1CCCC1
Method in brief: as §1

volasertib = compound: CC[C@@H]1C(=O)N(C)c2cnc(Nc3ccc(C(=O)N[C@H]4CC[C@H](N5CCN(CC6CC6)CC5)CC4)cc3OC)nc2N1C(C)C [volasertib]
Method in brief: as §1

[11] = compound: CCn1c(C(=O)N(C2CC2)C2CC2)cc2c3c(ncn3C)c(Nc3cc(C)n(C)n3)nc21
Method in brief: as §1

[12] = compound: CCn1cc(-c2ccnc3[nH]c(-c4cccc(CN(C)C)c4)cc23)c(-c2ccc(NC(=O)N(C)C)cc2)n1
Method in brief: as §1

[13] = compound: CN1CCC(CNc2ccc3ncc(-c4cccc(OC(F)(F)F)c4)n3n2)CC1
Method in brief: as §1

saracatinib = compound: CN1CCN(CCOc2cc(OC3CCOCC3)c3c(Nc4c(Cl)ccc5c4OCO5)ncnc3c2)CC1 [saracatinib]
Method in brief: as §1

sotrastaurin = compound: CN1CCN(c2nc(C3=C(c4c[nH]c5ccccc45)C(=O)NC3=O)c3ccccc3n2)CC1 [sotrastaurin]
Method in brief: as §1

Measured: log2 fold change

SMIM8 (UniProt Q96KF7)
Chain of UniProt Q96KF7 (Q96KF7 whole entry, looked up): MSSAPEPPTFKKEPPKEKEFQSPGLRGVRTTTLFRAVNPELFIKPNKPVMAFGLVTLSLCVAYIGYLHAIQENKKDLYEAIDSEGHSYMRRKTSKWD
active: [12] -0.382
inactive: ibrutinib 0.073 | [1] -0.02 | ralimetinib 0.059 | [2] -0.136 | [3] -0.095 | [4] -0.025 | [5] -0.128 | [6] 0.038 | [7] 0.053 | [8] -0.006 | vemurafenib 0.037 | [9] 0.048 | barasertib 0.088 | [10] -0.003 | volasertib 0.012 | [11] 0.057 | [13] 0.177 | saracatinib -0.071 | sotrastaurin -0.027

SMC6 (UniProt Q96SB8)
inactive: ibrutinib 0.021 | [1] -0.006 | ralimetinib 0.005 | [2] -0.012 | [3] 0.023 | [4] 0.065 | [5] 0.006 | [6] 0.006 | [7] 0.001 | [8] -0.01 | vemurafenib 0.044 | [9] 0.01 | barasertib 0.014 | [10] 0.047 | volasertib -0.031 | [11] 0.012 | [12] -0.036 | [13] 0.024 | saracatinib 0.046 | sotrastaurin 0.027

SPATA5L1 (UniProt Q9BVQ7)
inactive: ibrutinib -0.007 | [1] 0.02 | ralimetinib 0.037 | [2] -0.054 | [3] 0.018 | [4] -0.004 | [5] -0.052 | [6] -0.007 | [7] 0.026 | [8] -0.008 | vemurafenib 0.03 | [9] 0.015 | barasertib 0.052 | [10] -0.058 | volasertib -0.135 | [11] 0.014 | [12] -0.023 | [13] 0.012 | saracatinib 0.024 | sotrastaurin 0.015

SRPK1 (UniProt Q96SB4)
inactive: ibrutinib 0.031 | [1] 0.008 | ralimetinib -0.004 | [2] -0.001 | [3] -0.005 | [4] -0.004 | [5] -0.018 | [6] 0.006 | [7] -0.029 | [8] 0.011 | vemurafenib 0.003 | [9] 0.029 | barasertib -0.014 | [10] 0.093 | volasertib -0.01 | [11] 0.008 | [12] 0.055 | [13] -0.072 | saracatinib 0.012 | sotrastaurin 0.021

SULT1A1 (UniProt P50225)
Chain of UniProt P50225 (P50225 whole entry, looked up): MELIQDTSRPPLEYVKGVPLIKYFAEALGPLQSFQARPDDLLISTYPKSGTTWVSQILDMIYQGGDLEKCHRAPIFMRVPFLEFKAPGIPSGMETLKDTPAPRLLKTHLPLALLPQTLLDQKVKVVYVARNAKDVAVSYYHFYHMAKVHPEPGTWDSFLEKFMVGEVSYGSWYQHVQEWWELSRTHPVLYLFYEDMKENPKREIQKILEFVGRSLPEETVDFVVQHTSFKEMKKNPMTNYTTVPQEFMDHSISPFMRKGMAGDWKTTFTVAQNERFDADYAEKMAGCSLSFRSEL
inactive: ibrutinib 0.02 | [1] -0.027 | ralimetinib 0.028 | [2] -0.03 | [3] 0.03 | [4] -0.009 | [5] -0.06 | [6] 0.022 | [7] 0.047 | [8] 0.006 | vemurafenib 0.014 | [9] 0.004 | barasertib -0.017 | [10] 0.032 | volasertib -0.046 | [11] -0.016 | [12] 0.014 | [13] -0.009 | saracatinib 0.037 | sotrastaurin -0.009

SYNRG (UniProt Q9UMZ2)
Chain of UniProt Q9UMZ2 (Q9UMZ2 whole entry, looked up): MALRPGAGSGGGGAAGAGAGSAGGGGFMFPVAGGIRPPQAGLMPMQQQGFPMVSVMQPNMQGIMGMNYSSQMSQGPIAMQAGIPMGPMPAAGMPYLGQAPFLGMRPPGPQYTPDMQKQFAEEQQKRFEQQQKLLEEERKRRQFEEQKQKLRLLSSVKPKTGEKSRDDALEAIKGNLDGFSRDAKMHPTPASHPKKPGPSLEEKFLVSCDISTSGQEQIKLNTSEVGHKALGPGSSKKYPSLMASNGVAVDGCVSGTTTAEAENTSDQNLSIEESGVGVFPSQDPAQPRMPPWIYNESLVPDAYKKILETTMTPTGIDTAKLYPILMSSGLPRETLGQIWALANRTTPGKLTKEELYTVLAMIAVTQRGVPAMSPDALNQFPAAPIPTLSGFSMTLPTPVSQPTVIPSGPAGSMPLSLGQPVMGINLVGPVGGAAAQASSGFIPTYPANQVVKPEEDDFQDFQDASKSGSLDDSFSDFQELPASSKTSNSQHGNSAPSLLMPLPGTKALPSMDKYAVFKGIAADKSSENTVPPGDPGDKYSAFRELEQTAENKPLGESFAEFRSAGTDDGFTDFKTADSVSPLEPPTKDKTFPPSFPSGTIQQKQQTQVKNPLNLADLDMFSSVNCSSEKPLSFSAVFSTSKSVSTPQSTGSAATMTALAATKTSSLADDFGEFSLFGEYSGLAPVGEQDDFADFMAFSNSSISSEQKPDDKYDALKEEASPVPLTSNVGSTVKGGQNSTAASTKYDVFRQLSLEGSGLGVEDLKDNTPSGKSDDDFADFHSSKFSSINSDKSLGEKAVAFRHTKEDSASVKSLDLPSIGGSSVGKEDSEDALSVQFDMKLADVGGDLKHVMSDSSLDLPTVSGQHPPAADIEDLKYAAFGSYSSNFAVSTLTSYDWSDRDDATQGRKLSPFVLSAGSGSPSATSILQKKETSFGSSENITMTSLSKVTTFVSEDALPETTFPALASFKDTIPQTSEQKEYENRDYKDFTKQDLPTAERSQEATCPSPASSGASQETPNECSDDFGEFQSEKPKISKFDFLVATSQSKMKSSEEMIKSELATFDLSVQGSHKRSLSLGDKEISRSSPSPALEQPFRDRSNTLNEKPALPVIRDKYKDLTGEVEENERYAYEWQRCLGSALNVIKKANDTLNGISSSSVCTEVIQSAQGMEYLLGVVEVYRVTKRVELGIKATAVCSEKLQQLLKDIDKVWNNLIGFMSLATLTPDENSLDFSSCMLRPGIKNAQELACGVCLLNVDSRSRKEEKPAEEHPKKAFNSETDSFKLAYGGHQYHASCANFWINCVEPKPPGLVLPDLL
inactive: ibrutinib -0.023 | [1] -0.028 | ralimetinib -0.016 | [2] -0.083 | [3] 0.015 | [4] -0.019 | [5] -0.018 | [6] -0.042 | [7] 0.022 | [8] -0.052 | vemurafenib -0.006 | [9] 0.022 | barasertib 0.015 | [10] 0.037 | volasertib 0 | [11] -0.019 | [12] 0.017 | [13] -0.1 | saracatinib 0.013 | sotrastaurin -0.009

SKA1 (UniProt Q96BD8)
Chain of UniProt Q96BD8 (Q96BD8 whole entry, looked up): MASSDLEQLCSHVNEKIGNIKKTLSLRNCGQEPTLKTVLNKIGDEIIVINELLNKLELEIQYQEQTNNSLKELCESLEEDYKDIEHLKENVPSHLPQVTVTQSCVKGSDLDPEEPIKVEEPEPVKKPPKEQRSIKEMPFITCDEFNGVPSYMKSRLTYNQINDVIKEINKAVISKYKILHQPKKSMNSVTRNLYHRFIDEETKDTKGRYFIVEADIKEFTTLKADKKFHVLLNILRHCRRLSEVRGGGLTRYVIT
inactive: ibrutinib 0.002 | [1] 0.033 | ralimetinib -0.023 | [2] -0.017 | [3] 0.044 | [4] 0.014 | [5] 0.066 | [6] -0.017 | [7] 0.033 | [8] 0.007 | vemurafenib -0.004 | [9] -0.01 | barasertib -0.017 | volasertib -0.121 | [11] 0.003 | [12] -0.167 | [13] 0.021 | saracatinib 0.071 | sotrastaurin 0.066
active: [10] -0.234

STK26 (UniProt Q9P289)
Chain of UniProt Q9P289 (Q9P289 whole entry, looked up): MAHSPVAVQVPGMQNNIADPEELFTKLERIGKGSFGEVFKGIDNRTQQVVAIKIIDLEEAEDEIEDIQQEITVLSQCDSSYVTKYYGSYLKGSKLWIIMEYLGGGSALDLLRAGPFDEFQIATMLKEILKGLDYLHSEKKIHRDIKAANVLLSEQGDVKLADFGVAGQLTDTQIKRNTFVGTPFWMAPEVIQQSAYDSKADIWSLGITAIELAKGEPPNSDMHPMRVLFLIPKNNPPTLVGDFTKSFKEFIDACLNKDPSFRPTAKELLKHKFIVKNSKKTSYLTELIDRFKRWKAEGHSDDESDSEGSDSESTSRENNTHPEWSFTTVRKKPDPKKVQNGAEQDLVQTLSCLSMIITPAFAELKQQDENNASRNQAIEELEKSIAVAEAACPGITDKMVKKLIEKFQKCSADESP
inactive: ibrutinib -0.043 | [1] 0.113 | ralimetinib -0.018 | [2] 0.004 | [3] -0.015 | [4] -0.021 | [5] 0.006 | [6] -0.028 | [7] 0.035 | [8] -0.025 | vemurafenib 0.021 | [9] -0.008 | barasertib -0.009 | [10] -0.032 | volasertib -0.064 | [11] 0.037 | [12] -0.045 | [13] -0.048 | saracatinib -0.02 | sotrastaurin 0.006

SH3BP5L (UniProt Q7L8J4)
Chain of UniProt Q7L8J4 (Q7L8J4 whole entry, looked up): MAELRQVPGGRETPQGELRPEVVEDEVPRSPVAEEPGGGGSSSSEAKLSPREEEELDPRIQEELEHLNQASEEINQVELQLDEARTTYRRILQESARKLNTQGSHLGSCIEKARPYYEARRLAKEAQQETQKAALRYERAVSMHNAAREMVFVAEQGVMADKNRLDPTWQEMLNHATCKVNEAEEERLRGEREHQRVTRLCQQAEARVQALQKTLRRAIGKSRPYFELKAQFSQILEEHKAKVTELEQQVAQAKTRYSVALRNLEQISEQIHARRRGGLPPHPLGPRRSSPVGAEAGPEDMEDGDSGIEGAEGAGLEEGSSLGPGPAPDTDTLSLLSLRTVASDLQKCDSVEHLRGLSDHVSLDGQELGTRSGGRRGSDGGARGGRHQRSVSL
inactive: ibrutinib 0.007 | [1] 0.013 | ralimetinib -0.024 | [2] -0.035 | [3] 0.032 | [4] 0.009 | [5] -0.02 | [6] 0.021 | [7] -0.017 | [8] -0.045 | vemurafenib 0.078 | [9] 0.02 | barasertib -0.029 | [10] 0.011 | volasertib 0.013 | [11] -0.011 | [12] -0.014 | [13] 0.072 | saracatinib 0.05 | sotrastaurin 0

TAF6L (UniProt Q9Y6J9)
Chain of UniProt Q9Y6J9 (Q9Y6J9 whole entry, looked up): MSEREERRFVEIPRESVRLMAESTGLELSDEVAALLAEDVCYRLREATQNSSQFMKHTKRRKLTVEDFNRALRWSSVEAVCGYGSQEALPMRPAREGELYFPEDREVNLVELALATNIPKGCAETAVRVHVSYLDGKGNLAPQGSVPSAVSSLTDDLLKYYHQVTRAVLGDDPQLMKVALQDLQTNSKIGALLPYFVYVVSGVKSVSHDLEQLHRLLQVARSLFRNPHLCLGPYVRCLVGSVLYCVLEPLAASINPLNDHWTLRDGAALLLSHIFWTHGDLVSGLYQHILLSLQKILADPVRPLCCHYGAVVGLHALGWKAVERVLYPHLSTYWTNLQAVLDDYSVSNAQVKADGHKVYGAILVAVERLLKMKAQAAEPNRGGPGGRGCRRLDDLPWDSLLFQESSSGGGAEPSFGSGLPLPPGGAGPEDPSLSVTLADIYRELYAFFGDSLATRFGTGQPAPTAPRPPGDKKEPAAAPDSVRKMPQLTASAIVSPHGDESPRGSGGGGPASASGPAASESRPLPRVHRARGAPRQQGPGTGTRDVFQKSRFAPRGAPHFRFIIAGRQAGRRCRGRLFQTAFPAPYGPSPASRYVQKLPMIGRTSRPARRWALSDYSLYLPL
active: [10] -0.245
inactive: ibrutinib 0.072 | [1] 0.046 | ralimetinib 0.042 | [2] -0.078 | [3] 0.01 | [4] -0.041 | [5] -0.006 | [6] -0.027 | [7] 0.027 | [8] -0.009 | vemurafenib -0.029 | [9] 0.035 | barasertib -0.05 | volasertib -0.007 | [11] -0.015 | [12] 0.018 | [13] 0.022 | saracatinib 0.029 | sotrastaurin 0.05

SFN (UniProt P31947)
Chain of UniProt P31947 (P31947 whole entry, looked up): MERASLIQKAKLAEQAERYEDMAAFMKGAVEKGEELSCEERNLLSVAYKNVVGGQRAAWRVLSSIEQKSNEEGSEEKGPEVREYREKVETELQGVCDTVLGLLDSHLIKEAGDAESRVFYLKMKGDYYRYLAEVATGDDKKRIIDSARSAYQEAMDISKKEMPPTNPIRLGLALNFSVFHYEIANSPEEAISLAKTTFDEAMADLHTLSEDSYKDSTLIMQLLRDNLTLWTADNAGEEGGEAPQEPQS
inactive: ibrutinib 0.015 | [1] 0.01 | ralimetinib -0.002 | [2] 0.035 | [3] 0.016 | [4] 0.045 | [5] 0.031 | [6] -0.036 | [7] -0.004 | [8] -0.021 | vemurafenib -0.038 | [9] 0.003 | barasertib -0.025 | [10] 0.006 | volasertib 0.029 | [11] 0.023 | [13] -0.084 | saracatinib -0.003 | sotrastaurin -0.01
active: [12] 0.521

SRSF2 (UniProt Q01130)
Chain of UniProt Q01130 (Q01130 whole entry, looked up): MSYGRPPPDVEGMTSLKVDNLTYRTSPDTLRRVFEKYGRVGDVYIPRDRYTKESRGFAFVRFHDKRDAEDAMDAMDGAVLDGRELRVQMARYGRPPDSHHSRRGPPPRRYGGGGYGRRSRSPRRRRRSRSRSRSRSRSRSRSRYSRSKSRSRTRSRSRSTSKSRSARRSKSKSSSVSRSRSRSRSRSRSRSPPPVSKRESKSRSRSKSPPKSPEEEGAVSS
inactive: ibrutinib 0.021 | [1] -0.009 | ralimetinib 0.034 | [2] -0.065 | [3] -0.013 | [4] -0.021 | [5] -0.015 | [6] 0.016 | [7] 0.028 | [8] -0.018 | vemurafenib -0.001 | [9] -0.014 | barasertib -0.007 | [10] 0.02 | volasertib 0.002 | [11] -0.065 | [12] -0.232 | [13] 0.153 | saracatinib 0.033 | sotrastaurin 0.024

SNAP23 (UniProt O00161)
Chain of UniProt O00161 (O00161 whole entry, looked up): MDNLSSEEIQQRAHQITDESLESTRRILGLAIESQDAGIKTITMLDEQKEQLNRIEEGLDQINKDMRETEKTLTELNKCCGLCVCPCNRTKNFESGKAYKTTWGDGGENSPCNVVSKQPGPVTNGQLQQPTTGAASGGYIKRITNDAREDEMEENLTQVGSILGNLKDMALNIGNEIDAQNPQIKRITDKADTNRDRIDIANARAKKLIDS
inactive: ibrutinib 0.021 | [1] -0.003 | ralimetinib -0.01 | [2] 0.01 | [3] -0.04 | [4] -0.015 | [5] 0.045 | [6] 0.015 | [7] -0.013 | [8] 0.011 | vemurafenib 0.013 | [9] -0.025 | barasertib 0.041 | [10] -0.009 | volasertib 0.034 | [11] 0.033 | [12] 0.025 | [13] 0.014 | saracatinib -0.011 | sotrastaurin -0.001

SNCA (UniProt P37840)
inactive: ibrutinib 0.102 | [1] -0.148 | ralimetinib 0.028 | [2] 0.02 | [3] 0.013 | [4] 0.036 | [5] -0.068 | [6] -0.042 | [7] -0.059 | [8] 0.028 | vemurafenib 0.042 | [9] -0.039 | barasertib -0.027 | [10] 0.08 | volasertib 0.072 | [11] -0.022 | [12] -0.109 | [13] 0.287 | saracatinib -0.035 | sotrastaurin 0.068

SLC25A25 isoform 3 (UniProt Q6KCM7)
inactive: ibrutinib -0.015 | [1] -0.028 | ralimetinib 0.011 | [2] 0.021 | [3] 0.018 | [4] 0.022 | [5] -0.036 | [6] 0.017 | [7] -0.012 | [8] 0.034 | vemurafenib -0.011 | [9] -0.012 | barasertib 0.004 | [10] 0.012 | volasertib 0.03 | [11] 0.007 | [12] -0.012 | [13] -0.053 | saracatinib 0.016 | sotrastaurin -0.016

STAT2 (UniProt P52630)
Chain of UniProt P52630 (P52630 whole entry, looked up): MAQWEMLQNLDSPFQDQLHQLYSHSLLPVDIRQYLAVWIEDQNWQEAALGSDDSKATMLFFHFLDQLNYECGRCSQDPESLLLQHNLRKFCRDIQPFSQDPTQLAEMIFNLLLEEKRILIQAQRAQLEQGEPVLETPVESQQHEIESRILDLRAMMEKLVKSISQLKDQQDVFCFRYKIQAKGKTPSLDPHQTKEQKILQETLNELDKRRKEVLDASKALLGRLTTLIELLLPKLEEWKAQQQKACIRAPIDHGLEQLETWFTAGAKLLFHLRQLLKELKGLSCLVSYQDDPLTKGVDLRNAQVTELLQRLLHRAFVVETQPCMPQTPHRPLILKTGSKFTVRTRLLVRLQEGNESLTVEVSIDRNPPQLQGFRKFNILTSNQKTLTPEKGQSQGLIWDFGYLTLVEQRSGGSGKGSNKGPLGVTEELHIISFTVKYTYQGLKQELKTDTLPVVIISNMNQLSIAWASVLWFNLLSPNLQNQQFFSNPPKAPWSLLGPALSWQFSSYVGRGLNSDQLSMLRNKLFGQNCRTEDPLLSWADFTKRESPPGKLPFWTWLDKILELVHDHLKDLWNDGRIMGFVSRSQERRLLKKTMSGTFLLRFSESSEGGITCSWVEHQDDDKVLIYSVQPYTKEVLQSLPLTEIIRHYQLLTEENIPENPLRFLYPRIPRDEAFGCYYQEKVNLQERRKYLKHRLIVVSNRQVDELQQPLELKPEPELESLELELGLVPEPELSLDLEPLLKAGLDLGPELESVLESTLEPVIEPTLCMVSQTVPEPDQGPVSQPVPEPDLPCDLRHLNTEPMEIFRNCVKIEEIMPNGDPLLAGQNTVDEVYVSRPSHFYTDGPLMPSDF
inactive: ibrutinib 0.007 | [1] 0.007 | ralimetinib 0.04 | [2] -0.026 | [3] -0.003 | [4] 0.009 | [5] -0.002 | [6] -0.059 | [7] 0.003 | [8] 0.004 | vemurafenib 0.04 | [9] 0.026 | barasertib -0.021 | [10] -0.03 | volasertib -0.047 | [11] 0.033 | [12] -0.011 | [13] -0.164 | saracatinib -0.009 | sotrastaurin 0.029
